According to PubChem BioAssay (Tox21):
Inconclusive results are not listed. The source made the active and inactive calls. Unless noted, calls follow the shape of the dose curve; as a rule, active = well fitted curve in the direction sought with a large enough effect in the repeat runs; inconclusive = weak or mixed curves; inactive = no such curve, though single readings can be large; an effect the other way counts as inactive or inconclusive.

Key:
[1] = qHTS assay to identify small molecule antagonists of the estrogen related receptor (ERR) signaling pathway from Tox21 library - cell viability counter screen (AID 1224834); also: nearly all actives have a fitted effect of over 30% in size
In short: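 Seeded ERR cells were rested 6 h at 37 C/5% CO2 before compounds, positive and negative controls or DMSO were added. Incubation continued for 17.5 h, and viability was then quantified by CellTiter-Fluor fluorescence.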

[2] = biological target: Luciferin 4-monooxygenase (Photinus pyralis) (UniProt P08659); assay: qHTS assay to identify small molecule inhibitors of firefly luciferase (AID 1224835); also: nearly all actives have a fitted effect of over 25% in size
Chain of Luciferin 4-monooxygenase (Photinus pyralis) (P08659 whole entry, looked up): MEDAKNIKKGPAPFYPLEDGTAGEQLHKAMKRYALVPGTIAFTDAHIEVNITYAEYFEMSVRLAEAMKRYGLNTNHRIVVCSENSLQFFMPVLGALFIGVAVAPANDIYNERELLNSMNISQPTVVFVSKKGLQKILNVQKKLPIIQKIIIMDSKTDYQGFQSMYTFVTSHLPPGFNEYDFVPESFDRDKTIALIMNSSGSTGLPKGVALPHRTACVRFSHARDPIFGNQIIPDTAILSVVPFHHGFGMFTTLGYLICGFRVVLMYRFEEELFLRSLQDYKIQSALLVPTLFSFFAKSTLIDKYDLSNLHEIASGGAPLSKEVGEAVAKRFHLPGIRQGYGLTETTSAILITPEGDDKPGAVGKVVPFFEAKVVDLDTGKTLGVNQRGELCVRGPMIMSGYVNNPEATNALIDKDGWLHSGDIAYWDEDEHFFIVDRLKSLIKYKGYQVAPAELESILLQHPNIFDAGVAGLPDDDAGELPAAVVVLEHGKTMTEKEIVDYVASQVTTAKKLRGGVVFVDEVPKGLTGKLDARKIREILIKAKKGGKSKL
In short: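 Quantitative HTS format; KM concentrations of both substrates. Purified P. pyralis FLuc activity quantified from luminescence images.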

[3] = qHTS assay to identify small molecule agonists of the constitutive androstane receptor (CAR) signaling pathway - cell viability counter screen (AID 1224836); also: nearly all actives have a fitted effect of over 45% in size
In short: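 HepG2 cells stably carrying hCAR and a CYP2B6-2.2kb reporter were plated 4 h, then given compounds at 15 concentrations plus PK11195 (final 0.75 uM). After 23 h at 37 C, viability was read by CellTiter-Fluor fluorescence.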

[4] = qHTS assay to identify small molecule antagonists of the constitutive androstane receptor (CAR) signaling pathway - cell viability counter screen (AID 1224837); also: nearly all actives have a fitted effect of over 45% in size
In short: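 To flag cytotoxic false antagonists, HepG2 hCAR/CYP2B6-2.2kb cells were treated 23 hr with 15-concentration compound series and 50 nM CITCO at 37 C/5% CO2; CellTiter-Fluor fluorescence was the measured end point.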

[5] = biological target: Nuclear receptor subfamily 1 group I member 3 (Homo sapiens) (UniProt Q14994); assay: qHTS assay to identify small molecule antagonists of the constitutive androstane receptor (CAR) signaling pathway (AID 1224838); also: nearly all actives have a fitted effect of over 40% in size
Chain of Nuclear receptor subfamily 1 group I member 3 (Homo sapiens) (Q14994 whole entry, looked up): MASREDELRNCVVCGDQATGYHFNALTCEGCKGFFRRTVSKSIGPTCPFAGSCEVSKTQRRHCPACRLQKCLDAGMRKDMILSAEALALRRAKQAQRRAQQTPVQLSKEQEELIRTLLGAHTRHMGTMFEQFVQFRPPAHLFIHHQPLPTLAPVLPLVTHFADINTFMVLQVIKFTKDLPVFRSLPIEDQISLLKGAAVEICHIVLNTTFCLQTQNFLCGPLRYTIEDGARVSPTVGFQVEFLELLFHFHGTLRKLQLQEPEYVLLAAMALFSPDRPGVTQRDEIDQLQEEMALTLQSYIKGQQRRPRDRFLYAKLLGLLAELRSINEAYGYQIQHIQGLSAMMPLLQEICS
In short: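 Human hepatoma HepG2 cells expressing hCAR and a CYP2B6 promoter (2.2 kb) luciferase construct; compound titration (15 points) with 50 nM CITCO final, 24 h at 37 C/5% CO2; luminescence via ONE-Glo after 30 min at room temperature.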

[6] = biological target: Nuclear receptor subfamily 1 group I member 3 (Homo sapiens) (UniProt Q14994); assay: qHTS assay to identify small molecule agonists of the constitutive androstane receptor (CAR) signaling pathway (AID 1224839);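 also: HepG2 cells stably carrying human CAR and a CYP2B6 luciferase reporter; nearly all actives have a fitted effect of over 15% in size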
In short: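 HepG2 cells stably expressing hCAR and a CYP2B6-2.2kb luciferase reporter were treated with compounds at 15 concentrations plus 0.75 uM PK11195 (final) for 24 h at 37 C; luminescence was read after ONE-Glo addition.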

[7] = qHTS assay to identify small molecule antagonists of the estrogen related receptor signaling pathway with the pleiotropic PPARgamma coactivator (PGC) from Tox21 10K library - cell viability counter screen (AID 1224840; active = well fitted cell-killing curve with a large enough effect in the repeat runs, not every such curve was filed as active; also: nearly all actives have a fitted effect of over 40% in size)
In short: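 Seeded PGC/ERR cells (2,000/well, 6 h, 37 C/5% CO2) get compound by pin tool; 17.5 h incubation at 37 C; CellTiter-Fluor added, 30 min, fluorescence measured.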

[8] = biological target: Thyrotropin receptor (Homo sapiens) (UniProt P16473); assay: qHTS assay to identify small molecule agonists of the thyroid stimulating hormone receptor (TSHR) signaling pathway (AID 1224843; calls by dose curve; also: nearly all actives have a fitted effect of over 45% in size; also: potency is read from the fitted curve at half-maximal effect)
Chain of Thyrotropin receptor (Homo sapiens) (P16473 whole entry, looked up): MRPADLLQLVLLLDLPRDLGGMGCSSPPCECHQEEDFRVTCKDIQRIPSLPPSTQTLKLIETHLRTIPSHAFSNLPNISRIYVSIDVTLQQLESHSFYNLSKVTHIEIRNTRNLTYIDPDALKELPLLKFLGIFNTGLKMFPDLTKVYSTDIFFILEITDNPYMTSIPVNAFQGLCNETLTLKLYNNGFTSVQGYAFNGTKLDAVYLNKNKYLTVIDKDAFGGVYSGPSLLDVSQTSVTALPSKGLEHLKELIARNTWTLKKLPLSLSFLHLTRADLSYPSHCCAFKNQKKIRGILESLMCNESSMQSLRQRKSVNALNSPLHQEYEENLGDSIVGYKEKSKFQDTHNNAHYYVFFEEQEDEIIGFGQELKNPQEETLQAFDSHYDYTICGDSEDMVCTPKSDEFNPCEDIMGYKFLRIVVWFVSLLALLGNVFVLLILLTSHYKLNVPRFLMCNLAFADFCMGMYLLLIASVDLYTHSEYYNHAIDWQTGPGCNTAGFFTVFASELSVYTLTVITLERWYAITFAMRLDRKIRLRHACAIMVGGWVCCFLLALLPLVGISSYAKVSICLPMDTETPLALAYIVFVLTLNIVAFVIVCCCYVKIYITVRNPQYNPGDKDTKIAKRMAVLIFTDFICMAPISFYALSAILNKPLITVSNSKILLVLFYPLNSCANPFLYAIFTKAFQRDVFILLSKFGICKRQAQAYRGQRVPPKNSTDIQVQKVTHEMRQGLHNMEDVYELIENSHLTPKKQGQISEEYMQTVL
In short: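 Using 15 concentrations per compound in triplicate, cAMP production was monitored in TSHR-HEK293 cells after 30 min compound incubation at RT; HTRF reagents followed, with fluorescence intensity recorded after 1 h.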

[9] = qHTS assay to identify small molecule agonists of the hypoxia (HIF-1) signaling pathway - cell viability counter screen (AID 1224844; calls by dose curve; also: nearly all actives have a fitted effect of over 50% in size)
In short: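 HRE-bla ME-180; 0.5% dFBS; cpd 17 h, 37C, 5% CO2; CellTiter-Glo lum., 30 min RT, post-FRET read, same wells.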

[10] = qHTS assay to identify small molecule agonists of H2AX (AID 1224845; active = well fitted activation curve with a large enough effect in the signal ratio in the repeat runs, not every such curve was filed as active; the % refers to the signal ratio)
In short: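 Wild-type CHO-K1 cells plated overnight, then exposed 3 hr at 37C to compounds at 15 concentrations (0.76% DMSO). Lysed, then HTRF anti-pH2AX(S139)-cryptate/anti-H2AX-d2 detection after 24 hr at room temperature; emissions 665 and 620 nm.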

[11] = qHTS assay to identify small molecule agonists of the hypoxia (HIF-1) signaling pathway (AID 1224846; active = well fitted activation curve with a large enough effect in the signal ratio in the repeat runs, not every such curve was filed as active; the % refers to the signal ratio)
In short: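 Reporter induction in HRE-bla ME-180 cells is taken as agonism: cells sit 5 hrs after plating, receive compounds or DMSO only, incubate 17 hrs at 37C under 5% CO2, and are loaded with CCF4-AM for beta-lactamase FRET measurement.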

[12] = qHTS assay to identify small molecule agonists of H2AX - cell viability counter screen (AID 1224847; calls by dose curve; also: top concentration of the series differs between compounds; nearly all actives have a fitted effect of over 30% in size)
In short: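 Wild-type CHO-K1 cells (10% FBS medium) were plated overnight at 37C, exposed to compounds at 15 concentrations for 3 hr at 37C (0.76% DMSO final), and viability was read as CellTiter-Glo luminescence after 30 min at room temperature.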

[13] = qHTS RealTime-Glo MT Cell Viability Assay in HepG2 cells - 24 hour (AID 1224867); also: nearly all actives have a fitted effect of over 50% in size
In short: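 HepG2 suspension premixed with RealTime-Glo reagents is plated at 600 cells per well and left 5 h at 37 C/5% CO2. Compounds in DMSO then go in, and bioluminescence reflecting viable cell number is recorded over 40 h.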

[14] = qHTS RealTime-Glo MT Cell Viability Assay in HEK293 cells - 32 hour (AID 1224868); also: top concentration of the series differs between compounds; nearly all actives have a fitted effect of over 50% in size
In short: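 Reads taken at 0, 8, 16, 24, 32 and 40 h from the same wells. HEK293 cells (600/well) carried RealTime-Glo reagents from seeding, with compound added after a 5 h settle at 37 C.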

[15] = A CellTox Green Cytotoxicity Assay to monitor cytotoxicity in HEK293 cells - 0 hour (AID 1224869); also: nearly all actives have a fitted effect of over 50% in size
In short: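 Tox21 screen in HEK293: membrane-impermeant cyanine dye fluoresces on binding dead-cell DNA; compound pinned 5 h post-seeding, plates held at 37 C, signal read repeatedly through 40 h.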

[16] = qHTS assay to identify small molecule antagonists of the estrogen related receptor signaling pathway with the pleiotropic PPARgamma coactivator (PGC) from Tox21 10K library (AID 1224841; call rule not given here)
In short: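 Test chemicals dissolved in DMSO were applied to pre-incubated (6 h) PGC/ERR cells at 2,000 cells/well for an 18 h, 37 C treatment; reporter luminescence was then read using One-Glo.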

[17] = qHTS assay to identify small molecule agonists of the estrogen related receptor signaling pathway with the pleiotropic PPARgamma coactivator (PGC) from Tox21 10K library (AID 1224842); also: nearly all actives have a fitted effect of over 15% in size
In short: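 PGC/ERR reporter cells (NTP line) were seeded 2,000 per well, rested 6 h at 37 C/5% CO2, then pin-dosed with compounds in DMSO for 18 h at 37 C; luciferase read by One-Glo luminescence after 30 min at room temperature.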

[18] = qHTS assay to identify small molecule antagonists of the estrogen related receptor (ERR) signaling pathway from Tox21 library (AID 1224848); also: nearly all actives have a fitted effect of over 50% in size
In short: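 Tox21 10K compounds in DMSO tested for ERR pathway antagonism in NTP's ERR cell line; 18 h, 37 C exposure; ONE-Glo luminescence.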

[19] = qHTS assay to identify small molecule agonists of the estrogen related receptor (ERR) signaling pathway from Tox21 library (AID 1224849; calls by dose curve; also: nearly all actives have a fitted effect of over 15% in size); details: ERR reporter cell line, ONE-Glo luciferase, 18 h; at 92.4 µM (top of the series) unless noted
In short: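 Tox21 compounds tested for ERR agonism in an NTP reporter cell line: 18 h treatment at 37 C, then ONE-Glo luminescence.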
% is scaled to controls: 0 for no effect and ±100 for the full control effect.

O=C(O)C(=O)Cc1ccccc1
inactive: Potency [1] | Potency [2] | Potency [3] | Potency [4] | outcome [5] | Potency [6] | outcome [7] | outcome [9] | outcome [10] | outcome [11] | Potency [12] | outcome [13] | Potency [14] | outcome [15]
active: Potency [8] 30.6 µM

CC(C)C[C@H](NC(=O)CNC(=O)[C@H](Cc1ccc(O)cc1)NC(=O)[C@H](CO)NC(=O)[C@H](Cc1c[nH]c2ccccc12)NC(=O)[C@H](Cc1cnc[nH]1)NC(=O)[C@@H]1CCC(=O)N1)C(=O)N[C@@H](CCCN=C(N)N)C(=O)N1CCC[C@H]1C(=O)NCC(N)=O (stereo in doubt)
inactive: Potency [1] | Potency [2] | Potency [3] | Potency [4] | outcome [5] | Potency [6] | outcome [7] | outcome [9] | outcome [10] | outcome [11] | Potency [12] | outcome [13] | Potency [14] | outcome [15]

O=C(OCc1ccccc1)C(=O)OCc1ccccc1
inactive: Potency [1] | Potency [2] | Potency [3] | Potency [4] | outcome [5] | Potency [6] | Potency [16] | outcome [17] | Potency [8] | outcome [9] | outcome [10] | outcome [11] | Potency [12] | Potency [18] | activity change, positive = activation [19] 0.466% | outcome [13] | Potency [14] | outcome [15]

CN=C(NC#N)Nc1ccc(C2=NNC(=O)CC2C)cc1 (configuration not stated)
inactive: Potency [1] | Potency [2] | Potency [3] | outcome [5] | Potency [6] | outcome [7] | Potency [16] | outcome [17] | outcome [9] | outcome [10] | outcome [11] | Potency [12] | Potency [18] | activity change, positive = activation [19] 5.55% [at 42.5 µM] | outcome [13] | Potency [14] | outcome [15]

OCCCCC(O)CO (configuration not stated)
inactive: Potency [1] | Potency [2] | Potency [3] | outcome [7] | Potency [16] | outcome [17] | Potency [8] | outcome [9] | outcome [10] | outcome [11] | Potency [12] | Potency [18] | activity change, positive = activation [19] -0.533% | outcome [13] | Potency [14] | outcome [15]

CC(C)NCC(O)COc1ccc(COCCOC(C)C)cc1 (configuration not stated)
inactive: Potency [1] | Potency [2] | Potency [3] | Potency [6] | outcome [7] | Potency [8] | outcome [9] | outcome [10] | Potency [12] | outcome [13] | Potency [14] | outcome [15]

C=CCCCCCCCCCCCC
inactive: Potency [1] | Potency [2] | Potency [3] | outcome [5] | Potency [6] | outcome [7] | Potency [8] | outcome [9] | outcome [10] | Potency [12] | outcome [13] | Potency [14] | outcome [15]

CCC(C)(CCC(C)C)C(=O)O (configuration not stated)
inactive: Potency [1] | Potency [2] | Potency [3] | Potency [4] | Potency [16] | outcome [17] | outcome [9] | outcome [10] | Potency [12] | Potency [18] | activity change, positive = activation [19] -1.46% | outcome [13] | Potency [14] | outcome [15]

CCO[Si](CCCS)(OCC)OCC
inactive: Potency [1] | Potency [2] | Potency [3] | Potency [4] | outcome [7] | Potency [16] | outcome [17] | Potency [8] | outcome [9] | outcome [10] | outcome [11] | Potency [12] | Potency [18] | activity change, positive = activation [19] 5.01% | outcome [13] | Potency [14] | outcome [15]

CCCCCCN
inactive: Potency [1] | Potency [2] | Potency [3] | Potency [4] | Potency [8] | outcome [9] | outcome [10] | Potency [12] | outcome [13] | Potency [14] | outcome [15]

O=C1CC(c2ccc(Cl)cc2)CC(=O)N1
inactive: Potency [1] | Potency [2] | Potency [3] | outcome [5] | Potency [6] | Potency [8] | outcome [9] | outcome [10] | outcome [11] | Potency [12] | outcome [13] | Potency [14] | outcome [15]

CCNC(=O)C1CC(C)CCC1C(C)C (configuration not stated)
inactive: Potency [1] | Potency [2] | Potency [3] | Potency [6] | outcome [7] | Potency [16] | outcome [17] | Potency [8] | outcome [9] | outcome [10] | outcome [11] | Potency [12] | Potency [18] | activity change, positive = activation [19] -8.38% | outcome [13] | Potency [14] | outcome [15]

O=Cc1ccc(Cl)c(Cl)c1
inactive: Potency [1] | Potency [2] | Potency [3] | Potency [4] | outcome [7] | Potency [8] | outcome [9] | outcome [11] | Potency [12] | outcome [13] | outcome [15]

COc1cc2c(cc1OC)[C@@H]1CC(=O)[C@@H](CC(C)C)CN1CC2
inactive: Potency [1] | Potency [2] | Potency [3] | Potency [4] | Potency [6] | outcome [7] | Potency [8] | outcome [9] | outcome [10] | outcome [11] | Potency [12] | outcome [13] | Potency [14] | outcome [15]

CCCCCCCCC(=O)Cl
inactive: Potency [1] | Potency [2] | Potency [3] | outcome [5] | Potency [6] | outcome [7] | outcome [17] | outcome [9] | outcome [10] | outcome [11] | Potency [12] | Potency [18] | activity change, positive = activation [19] 0.757% | outcome [13] | Potency [14] | outcome [15]

C=COCCOCCOCCOC=C
inactive: Potency [1] | Potency [2] | Potency [3] | Potency [4] | Potency [6] | outcome [7] | Potency [8] | outcome [9] | outcome [10] | outcome [11] | Potency [12] | outcome [13] | Potency [14] | outcome [15]
